The supplement of paper PMC10849652
Of roughly 8,800 targets only a part is listed; those with a hit were picked by preference. About 0.5% of all pairs of compound and target were hits. Values without a mark were called inactive.

Each target was assayed with CC1=C(SC2=C1C(=N[C@H](C3=NN=C(N32)C)CC(=O)N)C4=CC=C(C=C4)Cl)C (assay: log2 fold change, soluble protein after heating vs DMSO (PISA); higher = thermal stabilisation; K562 lysate, 10 uM; active = over 0.2 and 3.5 SD of the protein, either way, in both replicates (recomputed)).
In short: (§1)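 Pellets of K562 cells were dounce-homogenised in PBS pH 7.4 with 1 mM MgCl2, and the crude extract was held at 1 mg/mL protein for a 30 min treatment with 10 μM compound. Aliquots were heated for 3 min over 48°C-58°C and pooled before NP-40 was added to 0.5% at 4°C. The supernatant from 21,000xg for 90 min was quantified by TMTpro 16plex LC-MS/MS with channel sums equalised. Values are reported from duplicates as log-two fold change in thermal stability relative to solvent controls.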

Sequence of UniProt Q8N302 (Q8N302 whole entry, looked up): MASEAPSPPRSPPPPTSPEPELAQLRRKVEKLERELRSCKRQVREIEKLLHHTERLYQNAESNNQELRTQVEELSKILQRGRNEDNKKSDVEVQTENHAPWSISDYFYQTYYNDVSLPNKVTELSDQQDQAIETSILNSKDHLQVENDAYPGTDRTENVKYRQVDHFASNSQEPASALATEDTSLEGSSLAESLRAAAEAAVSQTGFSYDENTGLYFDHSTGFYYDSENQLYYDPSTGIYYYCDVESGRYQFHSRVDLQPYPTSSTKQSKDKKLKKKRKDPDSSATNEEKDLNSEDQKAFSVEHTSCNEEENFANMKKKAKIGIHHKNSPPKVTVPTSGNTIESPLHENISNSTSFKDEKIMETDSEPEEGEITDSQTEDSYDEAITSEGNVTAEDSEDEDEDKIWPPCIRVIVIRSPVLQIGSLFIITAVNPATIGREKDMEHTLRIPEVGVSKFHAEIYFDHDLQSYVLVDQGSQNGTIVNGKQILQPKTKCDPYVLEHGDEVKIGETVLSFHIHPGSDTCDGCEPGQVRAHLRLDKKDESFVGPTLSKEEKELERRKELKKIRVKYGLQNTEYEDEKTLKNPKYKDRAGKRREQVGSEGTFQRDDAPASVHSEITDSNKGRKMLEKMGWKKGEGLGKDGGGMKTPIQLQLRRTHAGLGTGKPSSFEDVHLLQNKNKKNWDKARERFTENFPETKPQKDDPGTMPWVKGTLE
Sequence of UniProt P53396 (P53396 whole entry, looked up): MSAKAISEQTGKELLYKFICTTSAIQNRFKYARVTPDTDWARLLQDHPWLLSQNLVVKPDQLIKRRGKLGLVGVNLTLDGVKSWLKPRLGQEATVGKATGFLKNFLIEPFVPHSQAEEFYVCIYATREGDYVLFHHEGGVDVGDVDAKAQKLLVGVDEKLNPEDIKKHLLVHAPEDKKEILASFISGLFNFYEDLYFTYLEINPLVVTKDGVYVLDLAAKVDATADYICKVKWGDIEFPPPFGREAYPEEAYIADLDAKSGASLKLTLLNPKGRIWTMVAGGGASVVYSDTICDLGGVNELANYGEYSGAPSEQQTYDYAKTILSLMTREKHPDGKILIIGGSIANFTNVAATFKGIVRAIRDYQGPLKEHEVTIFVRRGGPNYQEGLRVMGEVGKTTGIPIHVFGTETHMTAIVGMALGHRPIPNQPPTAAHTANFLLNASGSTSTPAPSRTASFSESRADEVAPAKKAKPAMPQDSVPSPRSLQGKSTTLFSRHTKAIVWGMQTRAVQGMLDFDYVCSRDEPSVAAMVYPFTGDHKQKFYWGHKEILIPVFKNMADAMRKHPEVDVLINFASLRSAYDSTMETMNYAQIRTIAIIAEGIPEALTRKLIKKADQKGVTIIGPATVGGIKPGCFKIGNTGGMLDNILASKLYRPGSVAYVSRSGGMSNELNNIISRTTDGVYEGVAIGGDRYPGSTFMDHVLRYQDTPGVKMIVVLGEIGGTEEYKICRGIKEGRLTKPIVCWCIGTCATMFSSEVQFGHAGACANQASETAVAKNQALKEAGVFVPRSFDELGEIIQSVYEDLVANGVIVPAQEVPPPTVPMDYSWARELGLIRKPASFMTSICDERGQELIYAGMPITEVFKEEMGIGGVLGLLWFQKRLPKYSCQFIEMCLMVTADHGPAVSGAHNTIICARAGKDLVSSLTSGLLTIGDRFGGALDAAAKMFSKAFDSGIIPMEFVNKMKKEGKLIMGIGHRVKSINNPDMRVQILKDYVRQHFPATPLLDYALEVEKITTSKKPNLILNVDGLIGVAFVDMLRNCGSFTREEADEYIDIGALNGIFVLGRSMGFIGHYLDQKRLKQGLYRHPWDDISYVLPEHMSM
Sequence of UniProt P28288 (P28288 whole entry, looked up): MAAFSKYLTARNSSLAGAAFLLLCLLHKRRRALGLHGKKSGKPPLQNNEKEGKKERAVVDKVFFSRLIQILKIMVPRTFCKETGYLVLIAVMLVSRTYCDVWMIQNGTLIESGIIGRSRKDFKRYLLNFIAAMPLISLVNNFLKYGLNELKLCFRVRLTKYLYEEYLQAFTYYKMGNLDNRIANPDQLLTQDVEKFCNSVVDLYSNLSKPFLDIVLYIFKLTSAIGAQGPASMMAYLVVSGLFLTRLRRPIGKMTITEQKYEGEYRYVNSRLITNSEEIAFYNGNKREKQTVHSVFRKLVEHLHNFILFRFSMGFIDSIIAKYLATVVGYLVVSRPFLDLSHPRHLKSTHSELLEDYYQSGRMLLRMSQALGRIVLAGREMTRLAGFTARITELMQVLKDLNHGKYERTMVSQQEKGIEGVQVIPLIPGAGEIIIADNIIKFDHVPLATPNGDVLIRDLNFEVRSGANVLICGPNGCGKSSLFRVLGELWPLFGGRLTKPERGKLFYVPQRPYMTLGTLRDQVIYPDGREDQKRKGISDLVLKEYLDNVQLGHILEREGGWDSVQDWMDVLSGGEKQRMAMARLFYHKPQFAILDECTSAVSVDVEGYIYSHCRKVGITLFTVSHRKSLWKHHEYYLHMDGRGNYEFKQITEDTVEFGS
Sequence of UniProt O43823 (O43823 whole entry, looked up): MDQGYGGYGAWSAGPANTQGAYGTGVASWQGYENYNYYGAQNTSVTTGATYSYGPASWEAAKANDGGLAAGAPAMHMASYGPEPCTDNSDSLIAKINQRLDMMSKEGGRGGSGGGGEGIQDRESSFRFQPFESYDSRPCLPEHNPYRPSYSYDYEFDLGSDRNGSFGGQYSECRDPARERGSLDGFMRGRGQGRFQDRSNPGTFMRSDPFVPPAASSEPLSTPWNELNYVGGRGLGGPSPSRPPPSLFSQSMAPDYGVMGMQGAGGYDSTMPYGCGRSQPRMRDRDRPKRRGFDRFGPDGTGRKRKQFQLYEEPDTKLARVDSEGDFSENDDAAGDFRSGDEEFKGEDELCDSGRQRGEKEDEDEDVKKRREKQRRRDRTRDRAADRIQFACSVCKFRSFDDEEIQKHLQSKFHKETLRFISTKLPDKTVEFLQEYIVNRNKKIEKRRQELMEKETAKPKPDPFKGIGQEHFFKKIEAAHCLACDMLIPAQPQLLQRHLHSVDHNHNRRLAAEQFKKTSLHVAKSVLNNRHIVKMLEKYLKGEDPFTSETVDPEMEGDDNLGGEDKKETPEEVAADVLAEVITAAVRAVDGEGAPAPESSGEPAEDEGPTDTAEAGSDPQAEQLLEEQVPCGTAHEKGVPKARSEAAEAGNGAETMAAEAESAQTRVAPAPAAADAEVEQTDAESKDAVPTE
Sequence of UniProt Q3SY69 (Q3SY69 whole entry, looked up): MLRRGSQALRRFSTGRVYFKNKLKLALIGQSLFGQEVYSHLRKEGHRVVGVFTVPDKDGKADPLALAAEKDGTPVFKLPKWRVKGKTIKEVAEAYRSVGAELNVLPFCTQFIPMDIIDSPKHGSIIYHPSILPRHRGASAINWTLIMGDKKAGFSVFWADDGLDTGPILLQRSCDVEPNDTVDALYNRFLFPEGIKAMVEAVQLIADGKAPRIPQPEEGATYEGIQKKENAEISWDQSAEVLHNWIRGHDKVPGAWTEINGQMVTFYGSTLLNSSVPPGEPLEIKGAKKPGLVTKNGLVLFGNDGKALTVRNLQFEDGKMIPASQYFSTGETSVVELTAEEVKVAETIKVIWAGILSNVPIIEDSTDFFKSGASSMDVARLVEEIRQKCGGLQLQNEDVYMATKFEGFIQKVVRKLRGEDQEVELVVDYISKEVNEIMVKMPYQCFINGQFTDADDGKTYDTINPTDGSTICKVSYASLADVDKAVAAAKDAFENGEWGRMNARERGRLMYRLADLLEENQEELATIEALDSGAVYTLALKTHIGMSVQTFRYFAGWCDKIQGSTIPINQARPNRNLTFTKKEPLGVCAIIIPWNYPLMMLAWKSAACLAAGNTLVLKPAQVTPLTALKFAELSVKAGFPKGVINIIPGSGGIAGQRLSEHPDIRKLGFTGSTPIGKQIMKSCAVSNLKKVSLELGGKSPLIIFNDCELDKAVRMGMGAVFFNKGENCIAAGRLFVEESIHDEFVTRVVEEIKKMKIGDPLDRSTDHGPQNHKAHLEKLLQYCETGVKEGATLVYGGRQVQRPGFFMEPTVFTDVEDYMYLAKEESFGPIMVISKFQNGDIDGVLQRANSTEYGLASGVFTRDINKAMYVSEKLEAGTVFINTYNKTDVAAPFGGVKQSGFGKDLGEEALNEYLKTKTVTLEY
Sequence of UniProt Q8N8A2 (Q8N8A2 whole entry, looked up): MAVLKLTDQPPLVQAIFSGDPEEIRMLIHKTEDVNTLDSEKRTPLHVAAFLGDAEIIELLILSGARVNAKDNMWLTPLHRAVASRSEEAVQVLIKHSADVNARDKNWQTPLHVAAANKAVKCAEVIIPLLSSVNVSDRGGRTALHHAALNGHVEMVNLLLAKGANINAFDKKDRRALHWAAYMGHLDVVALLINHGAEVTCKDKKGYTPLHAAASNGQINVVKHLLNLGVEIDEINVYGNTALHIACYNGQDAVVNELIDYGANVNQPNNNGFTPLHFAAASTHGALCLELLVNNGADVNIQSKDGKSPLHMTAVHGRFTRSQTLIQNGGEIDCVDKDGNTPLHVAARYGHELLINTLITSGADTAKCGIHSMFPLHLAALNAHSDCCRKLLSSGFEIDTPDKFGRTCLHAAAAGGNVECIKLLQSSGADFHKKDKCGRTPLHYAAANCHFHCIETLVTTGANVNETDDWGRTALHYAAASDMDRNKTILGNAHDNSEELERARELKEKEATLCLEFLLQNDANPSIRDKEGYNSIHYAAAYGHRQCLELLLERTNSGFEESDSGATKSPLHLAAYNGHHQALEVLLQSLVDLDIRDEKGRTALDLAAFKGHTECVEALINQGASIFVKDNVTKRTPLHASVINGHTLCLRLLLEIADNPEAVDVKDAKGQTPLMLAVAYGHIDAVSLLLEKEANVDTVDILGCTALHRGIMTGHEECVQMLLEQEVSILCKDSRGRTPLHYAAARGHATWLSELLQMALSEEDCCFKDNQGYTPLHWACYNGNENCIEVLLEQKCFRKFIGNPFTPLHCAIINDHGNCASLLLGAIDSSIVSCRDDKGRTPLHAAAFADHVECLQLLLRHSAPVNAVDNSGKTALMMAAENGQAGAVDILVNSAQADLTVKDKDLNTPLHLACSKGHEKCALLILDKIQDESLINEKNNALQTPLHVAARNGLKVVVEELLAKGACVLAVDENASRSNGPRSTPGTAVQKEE

Row | Target | log2 fold change
1 | ABCF2 isoform 2 (UniProt Q9UG63) | -0.011
2 | ANKRD44 isoform 2 (UniProt Q8N8A2) | -0.045
3 | AIF1L (UniProt Q9BQI0) | -0.031
4 | ACVR1 (UniProt Q04771) | -0.055
5 | ALDH1L2 (UniProt Q3SY69) | 0.041
6 | ANXA2 (UniProt H0YL33) | -0.079
7 | ACYP2 (UniProt P14621) | -0.032
8 | AKAP8 (UniProt O43823) | 0.073
9 | AGGF1 (UniProt Q8N302) | 0.049
10 | ABRACL (UniProt Q9P1F3) | -0.221
11 | AP5B1 (UniProt Q2VPB7) | -0.023
12 | ANKRD30A (UniProt Q9BXX3) | -0.051
13 | ANP32E isoform 3 (UniProt Q9BTT0) | 0.09
14 | ANXA1 (UniProt P04083) | 0.005
15 | ABCD3 (UniProt P28288) | -0.094
16 | ACLY isoform 2 (UniProt P53396) | -0.01

Each target was assayed with CC1=C2C(=CC=C1)N=C(N(C2=O)C3=CC=CC=C3C)CN4C=NC5=C(N=CN=C54)N in the same assay as above.
In short: as §1

Row | Target | log2 fold change
17 | ABCF2 isoform 2 (UniProt Q9UG63) | 0.04
18 | ANKRD44 isoform 2 (UniProt Q8N8A2) | 0.019
19 | ALDH1L2 (UniProt Q3SY69) | 0.052
20 | ACYP2 (UniProt P14621) | 0.011
21 | AGPAT2 (UniProt O15120) | -0.11
22 | AKAP8 (UniProt O43823) | -0.016
23 | AGGF1 (UniProt Q8N302) | 0.024
24 | AMDHD2 (UniProt Q9Y303) | 0.039
25 | ALDH18A1 isoform 2 (UniProt P54886) | 0.229
26 | AP3D1 isoform 2 (UniProt O14617) | -0.009
27 | ANP32E isoform 3 (UniProt Q9BTT0) | 0.015
28 | ARHGEF2 (UniProt V9GYF0) | 0.098
29 | ANXA1 (UniProt P04083) | -0.01
30 | ALKBH1 (UniProt Q13686) | -0.036
31 | ABCD3 (UniProt P28288) | 0.016
32 | ACLY isoform 2 (UniProt P53396) | 0.023
